# An excerpt weighted towards active compounds, which were near 2.2% of everything screened.
# aSyn UTR inh: MLPCN primary screen, SNCA 5' untranslated region. 300,000 compounds, 0.82% hits. alpha-synuclein 5'UTR reporter, inhibitor activity. inhibition, % (tested at 7.5 µM); in the data active = inhibition above about 60%;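 also: H4 neuroglioblastoma cells stably carrying SNCA 5'UTR luciferase fusion; 0% = DMSO wells and 100% = positive control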
# Ba/F3 V617F tox: reduced viability of JAK2V617F-dependent Ba/F3 cells, primary screen, JAK2V617F inhibitor project, cell-based, Ba/F3 EpoR-JAK2V617F, luminescence. ATP luminescence. 220,000 compounds, 1.1% hits. inhibition, % at 5.6 µM. AID 1446, 2008;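 active = inhibition above the campaign mean plus 3 SD over all tested compounds, cut at about 24% in these data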;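 also: cytokine-independent growth of Ba/F3 cells driven by EpoR plus mutant JAK2; 0% = DMSO-treated cells and 100% = JAK inhibitor I control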
# KLF5 inhibitor: KLF5 expression inhibitors, primary screen, DLD-1 cells, luminescence | 290,000 compounds, 0.23% hits | AID 1700, 2009 | DLD-1 KLF5 promoter-luciferase reporter | inhibition, % at 5 µM;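 active = inhibition above a per-plate limit of that plate's mean compound inhibition plus 3 SD, cut at about 60% in these data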;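 also: 0% = DMSO wells and 100% = LY294002 at 200 µM; higher means less KLF5 promoter-driven luciferase light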
# APP 5UTR inh: inhibitors of APP translation via 5'UTR reporter, primary screen, APP 5'UTR luciferase, SH-SY5Y cells; SH-SY5Y APP 5'UTR-luciferase reporter, luminescence; 190,000 compounds, 0.82% hits; inhibition, % at 2 µM; AID 1285, 2008;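 active = inhibition above a set limit, derived from the sample mean plus 3 SD, cut at about 45% in these data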
# BaF3 parental: parental Ba/F3 cell viability inhibition, counter-screen for JAK2V617F inhibitor project, murine pro-B, CellTiter-Glo luminescence; CellTiter-Glo ATP luminescence; 220,000 compounds, 1.1% hits; inhibition, % at 5.6 µM; AID 1486, 2009;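 active = inhibition above a per-campaign cutoff, the mean inhibition of all tested compounds plus 3 SD, cut at about 27% in these data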;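 also: 0% = DMSO wells and 100% = JAK Inhibitor I control wells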
# IEC-6 cytotox: cytotoxicity in IEC-6 intestinal epithelial cells, primary screen, cytotoxicity control for KLF5 inhibitor project, cell-based, luminescence; IEC-6 cytotoxicity, luminescence viability; 290,000 compounds, 0.78% hits; inhibition, % at 5 µM; in the data active = inhibition above about 22%;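 also: 0% = plate median of test compound wells and 100% = cytotoxic reference compound wells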
# * marks the source's active call; other numbers are inactive results; · = no result shown.
SMILES,aSyn UTR inh,Ba/F3 V617F tox,KLF5 inhibitor,APP 5UTR inh,BaF3 parental,IEC-6 cytotox
COc1cccc(CNC(=O)Cn2ncc3c(=O)oc4ccccc4c32)c1,3,61*,-15,·,62*,-4
CCC(C)(C)c1ccc(OCCCC[n+]2ccc(C)cc2)c(C(C)(C)CC)c1,25,102*,35,-21,103*,21
CCN(CC)c1ccc(/C=N/NC(=O)c2ccc3nc[nH]c3c2)c(O)c1,93*,8,18,·,2,-2
CCNC(=O)Nc1ccc(OC)cc1OC,16,0,-21,50*,1,-2
Cc1cc(SCC(=O)N/N=C/c2ccc(O)c(O)c2O)c(C)cc1Br,68*,-4,27,6,-1,-5
O=C(CSc1nnc(-c2ccc(Br)cc2)o1)Nc1cccc(C(=O)O)c1,98*,·,56,·,·,-3
COc1ccc(-c2cc3c(nn2)-c2ccccc2C3=O)cc1,98*,3,-97,-45,6,-5
CCOC(=O)c1c(NC(=O)c2ccc(S(=O)(=O)N3CCOCC3)cc2)sc2c1CC(C)(C)NC2(C)C,-25,·,-35,·,·,-6
Cc1cccc(-n2ncc3c(N4CCOCC4)ncnc32)c1,77*,8,42,-67,12,3
CCOC(=O)c1c(NC(=O)CC)sc2c1CCN(Cc1ccccc1)C2,-3,·,-28,·,·,2
COc1ccccc1C(CCNCc1ccc(N(C)C)cc1)c1ccc(OC(C)C)cc1 (stereo not given),135*,·,4,·,·,9
CC(C)(C)C(=O)Cn1ncc(Cl)c(Cl)c1=O,-56,7,4,50*,-2,10
COc1cc(/C=C/C(=O)c2ccc([N+](=O)[O-])o2)ccc1O,67*,·,·,·,·,·
CN1CCN(c2ccc(NC(=O)c3ccc4ccccc4c3)cc2)CC1,85*,·,-87,·,·,-3
CCOc1ccc(CCNC(=O)Nc2cccc(OC)c2)cc1OCC,-9,·,-41,·,·,1
CCOC(=O)c1ccc(NC(=O)Nc2ccc(Cl)cn2)cc1,-34,-2,16,-10,1,-2
CCC(=O)N1CCc2cc(S(=O)(=O)NCCc3ccc(S(N)(=O)=O)cc3)ccc21,20,·,-8,·,·,0
CCCCCc1ccc(-c2ccc(/C=C/C(=O)O)cc2)nc1,79*,5,12,21,7,9
CCCCC(=O)NC(c1ccccc1Cl)c1ccc2cccnc2c1O (stereo not given),83*,·,71*,·,·,19
CCOC(=O)Nc1ccc2c(c1)N(C(=O)CCN(CC)CC)c1ccccc1CC2,6,·,-21,·,·,5
CCN1CCN(CCCN(Cc2ccco2)C(=S)Nc2ccc(Cl)cc2)CC1,-13,36*,-6,-14,29*,-2
CN1C(=O)NC(NC(=O)c2ccco2)(C(F)(F)F)C1=O (stereo not given),-1,-2,-25,-3,0,-4
CNC[C@@H](CC1CCCCC1)NC[C@H](CC(C)C)NCCc1cccc(C(F)(F)F)c1,122*,·,10,·,·,-6
Cc1ccc(C(=O)Nc2cccc(C(=O)O)c2)cc1,87*,1,59,36,3,4
CCOc1ccc(N2C(=O)CCC2=O)cc1,17,-4,-30,-12,0,0
SMILES,aSyn UTR inh,Ba/F3 V617F tox,KLF5 inhibitor,APP 5UTR inh,BaF3 parental,IEC-6 cytotox
Cc1ccc2c(c1)nc(-n1nc(C)cc1C)c1nnnn12,30,-2,-37,-2,5,-13
CC(=O)OCCNc1cc(Sc2nc3ccccc3[nH]2)c2nonc2c1[N+](=O)[O-],-23,0,-22,79*,3,1
Cc1ccn(CC(=O)NC2CC(C)(C)Cc3c2cnn3-c2ccc(F)cc2)n1 (stereo not given),-28,·,-27,·,·,-3
COc1ccccc1CC(=O)NN1C(=O)c2ccccc2C1=O,17,5,-10,-5,35*,10
CC(NCc1ccccc1)C1COc2ccccc2O1 (stereo not given),9,-1,-25,-19,2,-7
Nc1ccc(OC(=O)Nc2ccc(O)cc2)cc1,91*,0,8,·,3,6
Cc1ccc(S(=O)(=O)N2CCOC2CNC(=O)C(=O)NCc2ccc3c(c2)OCO3)cc1 (stereo not given),16,·,-30,·,·,9
CN(C)C=Nc1ccc2nc3c(cc2c1)[nH]c1ccccc13,-233,·,-107,·,·,12
Oc1c(CN2CCOCC2)cc(COCc2ccccc2)c2cccnc12,114*,2,0,92*,1,-3
Cc1ccc(C(C)C)c(OCC(=O)Nc2ccc3c(c2)nc(CCN2CCCCC2)n3C)c1,110*,·,-14,·,·,6
CCOC(=O)N1CCN(S(=O)(=O)c2ccc(C(=O)NNc3nc4c(C)cc(C)cc4s3)cc2)CC1,71*,-5,9,-22,-1,0
O=C(CNS(=O)(=O)c1ccccc1)Nc1ccc(C(F)(F)F)cc1,-2,-2,-57,68*,3,-3
CC(C)[C@@H]1CC[C@@H](C)C[C@H]1OC(=O)C[n+]1cc(-c2ccc(Cl)cc2)n2c1CCCCC2,-2,98*,4,·,85*,-3
NS(=O)(=O)c1ccc(OC(=O)CNC(=O)OCc2ccccc2)cc1,19,·,·,·,·,·
C[C@]12CC[C@@H]3c4ccc(OC(=O)c5ccccc5)cc4CC[C@H]3[C@@H]1CC[C@@H]2O,-12,3,-1,-14,4,2
Cc1cc(C)c2c(c1)/C(=N/NS(=O)(=O)c1ccc(Br)cc1)CCC2,0,-5,-3,81*,1,3
O=c1oc(-c2ccccc2)nc2ccsc12,12,4,-14,·,39*,4
O=[N+]([O-])c1ccc(C[n+]2cccc3c4ccccc4ccc32)cc1,17,90*,-22,4,74*,-11
CCCCCN(C(=O)CCC(=O)OCc1cccc(F)c1)c1c(N)n(CCCC)c(=O)[nH]c1=O,13,·,·,·,·,·
COC(=O)CCC(=O)c1oc2ccc(OC)cc2c1N,-62,-1,-117,64*,3,-1
CC(C)C(C(=O)Nc1ccc(N2CCOCC2)cc1)N1C(=O)c2ccccc2C1=O (stereo not given),-1,-2,-13,6,60*,5
C=CCN(c1ccc(C(=O)NCCSc2ccccc2)cc1)S(C)(=O)=O,-58,·,-53,·,·,2
Oc1c(N=Nc2ccccn2)ccc2ccccc12,74*,12,9,82*,4,12

# Screening results deposited in PubChem BioAssay by several laboratories.
